GLP-1R inv ag – inverse agonists of human GLP-1 receptor; HEK293 GLP-1R CRE-luciferase, luminescence, 24 h; GLP-1R form is constitutively active; Potency, µM (series often up to 38.3 µM), for the others: at the top dose activity change, negative = inhibition, actives largely listed as inhibitors; AID 624417; 1.6% of 410,000 active; also: % is scaled to controls: 0 for no effect and ±100 for the full control effect; nearly all actives have a fitted effect of over 55% in size
Target sequence (P43220 whole entry, looked up): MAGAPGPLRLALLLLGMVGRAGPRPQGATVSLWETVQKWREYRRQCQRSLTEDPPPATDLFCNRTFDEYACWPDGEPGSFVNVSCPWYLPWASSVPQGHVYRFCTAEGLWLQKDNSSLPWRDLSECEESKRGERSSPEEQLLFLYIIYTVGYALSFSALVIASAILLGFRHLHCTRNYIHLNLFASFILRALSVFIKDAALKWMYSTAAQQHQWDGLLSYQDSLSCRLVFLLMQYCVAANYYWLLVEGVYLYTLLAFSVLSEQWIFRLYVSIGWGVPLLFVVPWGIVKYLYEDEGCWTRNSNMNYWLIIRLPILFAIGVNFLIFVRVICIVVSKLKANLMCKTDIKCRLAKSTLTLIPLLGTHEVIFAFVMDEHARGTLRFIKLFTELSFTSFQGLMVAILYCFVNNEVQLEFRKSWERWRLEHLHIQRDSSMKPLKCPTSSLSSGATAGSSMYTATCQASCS
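Inverse agonists were sought by their lowering of basal cAMP reporter luciferase output in HEK293 cells stably carrying constitutively active human GLP-1R, after 24 h compound treatment.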
BRCA1 expr up – activators of BRCA1 expression; MCF7-BRCA1-FFLuc reporter, luminescence, 48 h; response scale: scaled: vehicle 0%, 10 µM genistein 100%; Potency, µM (titrated, usually from 46.1 µM), for inactives: top-dose activation, most hits filed as activators; 1.1% of 380,000 active; also: nearly all actives have a fitted effect of over 80% in size
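MCF7-BRCA1-FFLuc, 2000 cells/well; 2 h attach, 37 °C/5% CO2; compound 48 h; luciferase substrate 15 min; luminescence end-point. Norm. to genistein 10 microM max activation and DMSO; concentration-response curves fitted.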
GLP1R ag – GLP-1 receptor (human) agonism; P43220; HEK293 GLP-1R CRE-luciferase, luminescence, 4-6 h; cells express a hypersensitive GLP-1R form; Potency, µM (doses to about 45.6 µM), without a hit: top-dose activation, actives largely listed as activators; 0.007% of 380,000 active; AID 624172; also: % of control where 0% means no effect
HEK293 tox – cytotoxicity in counter-screen for GLP-1R inverse agonists | AID 624418 | Potency, µM (top dose mostly 38.3 µM), inactives show at the top dose activity change, negative = inhibition, most hits filed as inhibitors | 0.13% of 410,000 active | HEK293 cAMP-luciferase reporter cells, luminescence, 24 h;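 also: loss of luciferase light is scored as toxicity; % is scaled to controls: 0 for no effect and ±100 for the full control effect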
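Cells in DMEM/10% Nu serum/1% pen-strep, 1536-well format. Pre-incubated 12 h, dosed with 23 nL compound, incubated a further 24 h. Luciferase detection, 12 min at room temp, luminescence.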
The depositor's hits bear a star; ? = inconclusive; . = no result given; [ ] = dose if it differs, or a comment. An excerpt weighted towards active compounds, which were near 2.6% of everything screened. Calls follow the shape of the dose curve; as a rule, active = well fitted curve in the direction sought with a large enough effect; inconclusive = small, poorly fitted or top-dose-only effect, or another doubt; inactive = no such curve, though single readings can be large; an effect the other way counts as inactive or inconclusive. Potency is read from the fitted curve at half-maximal effect.

SMILES | GLP-1R inv ag | BRCA1 expr up | GLP1R ag | HEK293 tox
C/C(Nc1ccc(Cl)c(Cl)c1)=C1/CCOC1=O | ? | 5.3% | -0.4% | 14.3%
O=[N+]([O-])c1cccc(/C=N/N2CCN(Cc3ccccc3)CC2)c1 | 6.7% | 12.6µM* | 18.7% | 1.2%
CN(C)N=Nc1ccc(S(N)(=O)=O)cc1 | 13.6% | -0.5% | 7.4% | -14.9%
C/C(=N\NC(=S)NCCc1ccccc1)c1ccc(C)cc1 | ? | -19.8% | 1.9% | 10µM*
CNc1ccc(/C=C\CCCO)cn1 | 21.7% | 10µM* | -1.3% | -4.0%
CC(NC(=O)Nc1nnc(C(F)(F)F)s1)(C(F)(F)F)C(F)(F)F | 4.47µM* | -79.7% | -0.8% | ?
CCN(C(=O)c1cc2c(s1)-c1c(C)cccc1OC2)c1ccccc1F | ? | . | . | 11.3%
CC(=O)Cn1cnc2c(cnn2-c2ccc(C)c(C)c2)c1=O | 0.9% | 5.01µM* | 12.1% | 0.6%
Cc1cccc(C(=O)n2c(=S)nc3cc(C)ccn32)c1 | ? | ? | 4.5% | ?
O=C(Nc1ccccc1C(=O)N/N=C/c1ccncc1)c1ccccc1 | 0.9% | 70.5% | 4.5% | -4.4%
O=C(NCC(c1cccnc1)N1CCN(Cc2ccccc2)CC1)C(=O)Nc1cccc(Cl)c1 (stereo not drawn) | -0.8% | . | . | 2.9%
COc1ccccc1CN1CCN(C(=O)c2cccc3ccccc23)CC1 | 11.2µM* | -15.9% | -6.7% | 3.7%
CN(c1ccccc1)S(=O)(=O)c1nnc(NC(=O)C2CCCCC2)s1 | -18.6% | 14.2% | -4.5% | 4.2%
CCN(CC)c1ccc(NC(=O)c2ccc(Br)o2)cc1 | -29.0% | 2.82µM* | -4.8% | 7.8%
CCc1ccc(N2CCn3c2nc2c3c(=O)n(Cc3cccc(C)c3)c(=O)n2C)cc1 | 4.5% | . | . | -21.6%
CCOc1ccc(N(CC(=O)NC2CC3CCC2C3)S(=O)(=O)c2ccc(C)cc2)cc1 (stereo not drawn) | 7.94µM* | -30.6% | -3.5% | 0.7%
CCSc1ncc(Cl)c(C(=O)N(Cc2ccc(N(C)C)cc2)Cc2ccco2)n1 | ? | . | . | -4.6%
Cc1cccc(-c2nnc(SCc3ccc(C#N)cc3)n2Cc2ccco2)c1 | ? | -44.1% | 1.3% | ?
O=C(NCCc1c[nH]c2ccccc12)c1ccc2c(c1)OCO2 | ? | ? | 7.7% | 2.0%
CC(=O)C1=C(c2ccc(Cl)c(Cl)c2)N(C(C)=O)n2c(C)nnc2S1 | 11.2µM* | . | . | -21.3%
COc1ccc(/C=C2/CCC(CN3CCOCC3)C2=O)cc1 (stereo not drawn) | 5.62µM* | -91.0% | -17.1% | 5.01µM*
Cc1cc(C)cc(NC(=O)C2CCC(CNS(=O)(=O)c3ccc4c(c3)C(C)(C)C(=O)N4C)CC2)c1 (stereo not drawn) | ? | . | . | 9.3%
Cc1ccc(N(Cc2cc(=O)[nH]c3ccccc23)C(=O)CCl)c(C)c1 | 5.62µM* | -93.9% | -4.2% | -26.4%
O=[N+]([O-])c1ccccc1/C=C\C=N\N1CCN(c2ccccc2)CC1 | ? | 31.7% | 7.2% | -9.2%
CC(C)[C@@H]1O[C@H](CCc2ccccc2)CC2=C1C(=O)OC(C)(C)O2 | -27.2% | 1.7% | 5.9% | -2.4%
SMILES | GLP-1R inv ag | BRCA1 expr up | GLP1R ag | HEK293 tox
CCCOc1ccc2c(c1)C(=NN=C(N)N)c1cc(OCCC)ccc1-2 | 1.78µM* | -89.2% | 4.6% | ?
COc1ccc(S(=O)(=O)N2CCOc3ccccc32)cc1 | 3.55µM* | -36.1% | -3.4% | ?
COC(=O)C(NC(=O)CC(C)C)(Nc1nc2c(s1)CCCC2)C(F)(F)F (stereo not drawn) | ? | . | . | 0.0%
CCOc1ccc(NC(=S)N(CCc2c(C)[nH]c3ccccc23)Cc2cccnc2)cc1 | 10µM* | -5.0% | -1.2% | 0.4%
O=C(Nc1ccccc1Cl)OC1CCCCC1 | -23.2% | 2.3% | 22.0% | 9.3%
CC(=O)Nc1cccc(-c2ccnc3c2CC(C)(C(=O)NCCC(F)(F)F)O3)c1 (stereo not drawn) | ? | -47.1% | 12.9% | ?
Cc1ccccc1-n1nnnc1SCC(=O)Nc1ccc(N2CCN(C)CC2)cc1 | 1µM* | -19.2% | -4.9% | -19.3%
O=C1CC[C@H](C(=O)N[C@@H]2C[C@H]2c2ccccc2)N1 | . | . | -1.9% | .
COc1ccc(C2NC(=S)N3C(c4ccc(OC)c(OC)c4)NC(=S)N23)cc1OC (stereo not drawn) | . | . | 0.8% | .
Nc1nonc1-n1nnc(C(=O)N/N=C/c2ccc(OCc3cccc(Cl)c3)cc2)c1CN1CCCCC1 | 9.4% | 2.51µM* | 1.4% | -3.1%
CCCC(=O)Nc1ccc(C(=O)COC(=O)C2CC2C)cc1 (stereo not drawn) | 2.9% | 11.2µM* | 2.4% | 8.8%
O=C1[C@@H]2Cc3c([nH]c4ccccc34)C(c3ccccc3)N2C(=O)CN1C1CC1 (stereo partly drawn) | -3.2% | -8.3% | 5.7% | 185.1%
Cc1ccc(NC(=O)[C@@H](c2ccccc2)N2Cc3ccccc3C2=O)cc1F | 10µM* | -20.6% | -4.1% | -7.3%
O=c1oc2ccc3ccccc3c2cc1-c1nnc(Nc2cccc(F)c2)s1 | 2.9% | . | . | -14.7%
Cc1ccc([N+](=O)[O-])cc1N(CC(=O)NC1CCCC1)S(C)(=O)=O | -5.9% | -7.1% | 3.2% | 3.4%
O=C(/C=C/c1cnc2ccccc2n1)NC12CC3CC(CC(C3)C1)C2 | 2.51µM* | 27.5% | -1.3% | -19.5%
O=C(CCC(=O)N1CC2CCCN2c2ccccc21)NCc1ccc(Cl)cc1 (stereo not drawn) | ? | -9.5% | 0.0% | 2.7%
CCOc1cccc(C(=O)N(Cc2ccc(CC)cc2)C2CCS(=O)(=O)C2)c1 (stereo not drawn) | ? | . | . | -6.3%
Cc1ccccc1CNC(=O)C(=O)NCC(c1ccco1)S(=O)(=O)c1ccc(F)cc1 (stereo not drawn) | -25.9% | . | . | 8.3%
N#C/C(=C/c1ccncc1)c1nc2ccccc2s1 | -4.4% | -6.3% | -3.6% | 45.1%
O=C(Nc1ccccn1)c1ccc(COc2ccccc2Cl)o1 | -29.9% | 67.3% | 4.5% | 2.0%
Fc1ccccc1COc1ccc(/C=N/n2cnnc2)cc1 | 9.2% | 10µM* | 0.2% | 0.4%
Cc1ccc([C@H]2C(C(=O)O)=CC[C@@H](c3ccc(C(C)C)cc3)N2S(=O)(=O)c2ccc(C)cc2)cc1 | ? | -5.4% | -4.7% | -10.1%
COc1ccc(C(O)(C(=O)NNc2ccc(C)cc2)c2cccs2)cc1 (stereo not drawn) | 2.51µM* | 3.5% | -4.7% | 17.9%
COC(=O)/C=C/c1ccccc1S(=O)(=O)N(Cc1ccccc1)Cc1ccco1 | 2.24µM* | -41.7% | 5.4% | -29.5%
Cc1cccc(Cn2nc(C(C)(C)C)cc2C(=O)Nc2ccc(F)cc2)c1 | 5.01µM* | -23.5% | -0.3% | ?
CC1CCc2c(C(=O)Nc3nccs3)csc2C1 (stereo not drawn) | ? | 12.6µM* | -0.2% | ?
COc1ccccc1N1CCN(S(=O)(=O)c2c(C)nc3sccn3c2=O)CC1 | -5.5% | . | . | 2.6%
c1ccc(CN2CCN(c3ncccn3)CC2)cc1 | -13.0% | 11.9% | 0.1% | 14.3%
